Results from ChEMBL document CHEMBL1961873, “Compounds: GSK PKIS; Assays: Nanosyn kinase panel” (2012).
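Note: values are averaged percent inhibition of BTK enzyme activity.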

Each compound was assayed against Tyrosine-protein kinase BTK (Homo sapiens) (UniProt Q06187). Conditions: at 0.1 µM.
Tyrosine-protein kinase BTK (Homo sapiens), sequence (Q06187 whole entry): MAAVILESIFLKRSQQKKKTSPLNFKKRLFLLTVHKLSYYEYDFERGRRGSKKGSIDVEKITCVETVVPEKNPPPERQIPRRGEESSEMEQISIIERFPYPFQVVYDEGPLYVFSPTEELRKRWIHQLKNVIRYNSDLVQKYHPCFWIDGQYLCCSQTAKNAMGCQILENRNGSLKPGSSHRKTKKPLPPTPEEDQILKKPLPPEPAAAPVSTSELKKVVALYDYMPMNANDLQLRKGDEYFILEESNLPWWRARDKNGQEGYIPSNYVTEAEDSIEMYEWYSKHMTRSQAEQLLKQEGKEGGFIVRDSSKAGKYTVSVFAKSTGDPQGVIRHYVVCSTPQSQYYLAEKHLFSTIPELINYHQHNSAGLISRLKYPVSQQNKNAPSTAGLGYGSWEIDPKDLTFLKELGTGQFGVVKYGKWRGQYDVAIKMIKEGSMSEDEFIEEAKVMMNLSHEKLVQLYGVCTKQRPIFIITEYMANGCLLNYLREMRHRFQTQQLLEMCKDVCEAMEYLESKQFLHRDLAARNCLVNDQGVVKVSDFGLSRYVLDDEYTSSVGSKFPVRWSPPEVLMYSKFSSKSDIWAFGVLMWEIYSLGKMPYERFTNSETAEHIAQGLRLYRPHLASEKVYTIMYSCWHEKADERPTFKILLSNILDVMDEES
Work on `O=C(Nc1n[nH]c2cc(-c3ccc(F)cc3)ccc12)C1CC1` yielded an inhibition of -1.4%.
For `CNC(=O)c1cccc(C#Cc2cncnc2Nc2ccc(OCc3cccc(F)c3)c(Cl)c2)c1`, the inhibition was 2.52%.
`COc1cccc(-c2c[nH]c3c(N/N=C/c4ccncc4)ncnc23)c1` gave an inhibition of 0.88%.
In the case of `CCn1c(-c2nonc2N)nc2cnc(Oc3cccc(NC(=O)c4ccc(N(C)C)cc4)c3)cc21`, the inhibition is reported as -0.86%.
For `COc1ccc(-c2cc3c(N)ncnc3o2)cc1`, the inhibition was -0.13%.
`c1ccc(-c2nc3n(c2-c2ccc4c(c2)OCO4)CCC3)nc1` was tested, and the inhibition was -0.42%.
In the case of `FC(F)(F)c1cccc(-c2nn3ncccc3c2-c2ccnc(Nc3ccc4c(c3)OCCO4)n2)c1`, the inhibition is reported as -0.12%.
`CC(C)COC(=O)c1ccc2c(c1)/C(=C/Nc1ccc(S(N)(=O)=O)cc1)C(=O)N2` showed an inhibition of -1.47%.
Work on `COc1ccc(-c2nn3ncccc3c2-c2ccnc(Nc3ccc4c(c3)OCCO4)n2)cc1` yielded an inhibition of 0.65%.
For `CN1CCC(n2cnc(-c3ccc(F)cc3)c2-c2ccnc(N)n2)CC1`, the inhibition was 0.47%.
Work on `N#Cc1c(NC(=O)c2ccc(F)cc2)sc2c1CCCC2` yielded an inhibition of -1.3%.
Work on `COC(=O)Nc1nc2ccc(S(=O)(=O)c3ccc(NC(=O)Nc4cc(C(F)(F)F)ccc4F)cc3)cc2[nH]1` yielded an inhibition of 1.86%.
For `NS(=O)(=O)c1ccc(N/N=C2\C(=O)Nc3ccc4ncccc4c32)cc1`, the inhibition was 1.8%.
Compound `[O-][S+]1CCN(Cc2ccc(-c3ccc4ncnc(Nc5ccc(OCc6cccc(F)c6)c(Cl)c5)c4c3)o2)CC1` has an inhibition of -0.42%.
In the case of `Cc1cccc2c1NC(=O)/C2=N\Nc1ccc(S(N)(=O)=O)cc1`, the inhibition is reported as 1.48%.
Work on `CS(=O)(=O)CCNCc1ccc(-c2ccc3ncnc(Nc4ccc(OCc5ccccc5)c(C(F)(F)F)c4)c3c2)o1` yielded an inhibition of 1.47%.
